Results reported in PubChem BioAssay (EPA / NIEHS).
Active and inactive are the calls of the source. How the source made its calls: active means hit-call score of the fitted dose curve at least 0.9, where 1 is the maximum; inactive means score below 0.9.

Columns and labels:
Conditions in all cases: mRNA level, 48 h; actives raise or lower the signal
[1] = read-out: Insulin Like Growth Factor 1 (IGF1), IGF1 (gene 3479); assay: LTEA_HepaRG_IGF1: Life Technologies and Expression Analysis (LTEA) Assay for Insulin Like Growth Factor 1 (IGF1) using HepaRG (AID 2283506)
Outline: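 Endpoint: IGF1 mRNA change by qRT-PCR, housekeeping-normalized, fitted bidirectionally relative to 0.5% DMSO vehicle. Human HepaRG cells were treated 48 h in serum-free induction medium, eight half-log concentrations topping at 100 uM.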

[2] = read-out: Intercellular Adhesion Molecule 1 (ICAM1), ICAM1 (gene 3383); assay: LTEA_HepaRG_ICAM1: Life Technologies and Expression Analysis (LTEA) Assay for Intercellular Adhesion Molecule 1 (ICAM1) using HepaRG (AID 2283507)
Outline: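 Using the human liver line HepaRG, compounds are tested in duplicate over 48 h at concentrations up to 100 uM. Expression is determined by TaqMan qRT-PCR, normalized to endogenous controls, and analysed relative to 0.5% DMSO vehicle.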

[3] = read-out: Insulin-like growth factor-binding protein 1 (IGFBP1), IGFBP1 (gene 3484); assay: LTEA_HepaRG_IGFBP1: Life Technologies and Expression Analysis (LTEA) Assay for Insulin-like growth factor-binding protein 1 (IGFBP1) using HepaRG (AID 2283508)
Outline: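 HepaRG, 48 h, 8 conc. (max 100 uM, half-log), duplicates, 0.5% DMSO. Readout: TaqMan qRT-PCR, ACTB/GAPDH/POLR2A normalisation. Fit: bidirectional vs DMSO.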

[4] = read-out: Interleukin 6 (IL6), IL6 (gene 3569); assay: LTEA_HepaRG_IL6: Life Technologies and Expression Analysis (LTEA) Assay for Interleukin 6 (IL6) using HepaRG (AID 2283509)
Outline: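 Changes in IL6 mRNA, up or down relative to 0.5% DMSO controls, were derived from concentration-response curves in human HepaRG cells treated for 48 h at up to 100 uM, with ACTB, GAPDH and POLR2A as normalizers.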

[5] = read-out: Interleukin 6 Receptor (IL6R), IL6R (gene 3570); assay: LTEA_HepaRG_IL6R: Life Technologies and Expression Analysis (LTEA) Assay for Interleukin 6 Receptor (IL6R) using HepaRG (AID 2283510);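 on AC50: differentiated human HepaRG liver cells in serum-free induction medium; TaqMan qRT-PCR signal normalized to ACTB GAPDH and POLR2A housekeeping genes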
Outline: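 In this HepaRG screen, test chemicals act on cells for 48 h at up to 100 uM (eight half-log points, duplicate wells). IL6R expression is quantified by qRT-PCR after normalization to ACTB, GAPDH and POLR2A, with DMSO as baseline.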

[6] = read-out: Potassium channel subfamily K member 1 (KCNK1), KCNK1 (gene 3775); assay: LTEA_HepaRG_KCNK1: Life Technologies and Expression Analysis (LTEA) Assay for Potassium channel subfamily K member 1 (KCNK1) using HepaRG (AID 2283511)
Outline: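 Human HepaRG cultures receive test chemicals for 48 h in 0.5% DMSO, top concentration 100 uM with half-log dilutions. Induction or suppression of KCNK1 mRNA relative to DMSO is derived by bidirectional fitting of qRT-PCR data.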

[7] = read-out: Keratin 19 (KRT19), KRT19 (gene 3880); assay: LTEA_HepaRG_KRT19: Life Technologies and Expression Analysis (LTEA) Assay for Keratin 19 (KRT19) using HepaRG (AID 2283512)
Outline: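 Readout is qRT-PCR of KRT19 mRNA, normalized to ACTB, GAPDH and POLR2A, from HepaRG cells treated 48 h with eight-point half-log dilutions topping at 100 uM. Activity in either direction is scored relative to 0.5% DMSO vehicle.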

[8] = read-out: JUN Transcription Factor, JUN (gene 3725); assay: LTEA_HepaRG_JUN: Life Technologies and Expression Analysis (LTEA) Assay for JUN Transcription Factor using HepaRG (AID 2283513)
Outline: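 Gene-expression endpoint: JUN mRNA (qRT-PCR, normalized to three reference genes) in HepaRG cultures treated 48 h with chemicals, duplicate wells, 100 uM maximum with half-log dilutions; bidirectional fitting relative to 0.5% DMSO.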

[9] = read-out: Lipoprotein lipase (LPL), LPL (gene 4023); assay: LTEA_HepaRG_LPL: Life Technologies and Expression Analysis (LTEA) Assay for Lipoprotein lipase (LPL) using HepaRG (AID 2283515)
Outline: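 Concentration-response testing used half-log steps from 100 uM in 0.5% DMSO on human HepaRG cells, 48 h, duplicate wells. Phenobarbital 1 mM served as induction control; LPL mRNA was normalized to ACTB, GAPDH, POLR2A.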

[10] = read-out: MicroRNA 122 (MIR122), gene 406906; assay: LTEA_HepaRG_MIR122: Life Technologies and Expression Analysis (LTEA) Assay for MicroRNA 122 (MIR122) using HepaRG (AID 2283516); further: the transcript read is the microRNA miR-122
Outline: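 Changes in transcript abundance, up or down relative to 0.5% DMSO vehicle, were scored after 48 h chemical treatment of HepaRG cells (maximum 100 uM). Quantification used TaqMan qRT-PCR normalized to housekeeping genes.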

[11] = read-out: matrix metalloproteinase-10 (MMP10), MMP10 (gene 4319); assay: LTEA_HepaRG_MMP10: Life Technologies and Expression Analysis (LTEA) Assay for matrix metalloproteinase-10 (MMP10) using HepaRG (AID 2283517)
Outline: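 In differentiated HepaRG cultures kept in 0.5% DMSO, test chemicals act for 48 h over an eight-point range with a top dose of 100 uM. Expression is then quantified by TaqMan RT-PCR against ACTB, GAPDH and POLR2A.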

MYC, MYC (gene 4609) = assay: LTEA_HepaRG_MYC: Life Technologies and Expression Analysis (LTEA) Assay for MYC using HepaRG (AID 2283518)
Outline: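 Expression changes were scored by TaqMan qRT-PCR with ACTB, GAPDH and POLR2A normalization. Cultures in serum-free induction medium received duplicate 8-point concentration series, highest 100 uM, for 48 h; DMSO (0.5%) served as baseline.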

[12] = read-out: matrix metalloproteinase-3 (MMP3), MMP3 (gene 4314); assay: LTEA_HepaRG_MMP3: Life Technologies and Expression Analysis (LTEA) Assay for matrix metalloproteinase-3 (MMP3) using HepaRG (AID 2283519)
Outline: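 Human liver HepaRG cultures received chemicals (top concentration 100 uM, 0.5% DMSO) for 48 h in duplicate. MMP3 mRNA induction or loss was then assessed via TaqMan qRT-PCR with housekeeping-gene normalisation.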

[13] = read-out: Paternally Expressed 10 (PEG10), PEG10 (gene 23089); assay: LTEA_HepaRG_PEG10: Life Technologies and Expression Analysis (LTEA) Assay for Paternally Expressed 10 (PEG10) using HepaRG (AID 2283520);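 on AC50: PEG10 transcript by qRT-PCR normalised to ACTB GAPDH and POLR2A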
Outline: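 After 48 h exposure of differentiated HepaRG cells (0.5% DMSO vehicle, eight concentrations up to 100 uM, duplicates), PEG10 mRNA was measured by TaqMan qRT-PCR. Values were normalised to endogenous control genes and analysed bidirectionally against vehicle.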

[14] = read-out: Nuclear factor NF-kappa-B p105 subunit (Homo sapiens) (UniProt P19838); assay: LTEA_HepaRG_NFKB1: Life Technologies and Expression Analysis (LTEA) Assay for Nuclear Factor Kappa B Subunit 1 (NFKB1) using HepaRG (AID 2283521)
Outline: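 Human HepaRG cells receive eight half-log concentrations, highest 100 uM, for 48 h. NFKB1 expression is then quantified by qRT-PCR and analysed for up- or down-regulation relative to 0.5% DMSO vehicle.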

[15] = read-out: Protein phosphatase 2A (PPP2R4), PTPA (gene 5524); assay: LTEA_HepaRG_PPP2R4: Life Technologies and Expression Analysis (LTEA) Assay for Protein phosphatase 2A (PPP2R4) using HepaRG (AID 2283522)
Outline: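 Using HepaRG cultures maintained in 0.5% DMSO, chemicals are tested 48 h at up to 100 uM in duplicate. Induction or suppression of PPP2R4 mRNA, measured by qRT-PCR, is fitted bidirectionally against the vehicle baseline.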

[16] = read-out: Phosphatase and tensin (PTEN), PTEN (gene 5728); assay: LTEA_HepaRG_PTEN: Life Technologies and Expression Analysis (LTEA) Assay for Phosphatase and tensin (PTEN) using HepaRG (AID 2283523)
Outline: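 Expression of PTEN is quantified in the human liver line HepaRG following two days of dosing (top concentration 100 uM, half-log dilutions, 0.5% DMSO). Values derive from bidirectional curve fitting relative to DMSO controls.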

[17] = read-out: solute carrier (SLC22A1), SLC22A1 (gene 6580); assay: LTEA_HepaRG_SLC22A1: Life Technologies and Expression Analysis (LTEA) Assay for solute carrier (SLC22A1) using HepaRG (AID 2283524);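 on AC50: differentiated human HepaRG liver cells in serum-free induction medium; TaqMan qRT-PCR normalized to ACTB GAPDH and POLR2A housekeeping genes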
Outline: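 Transcript induction or suppression of SLC22A1 in human HepaRG cultures is scored after 48 h chemical treatment, with DMSO (0.5%) as baseline for bidirectional fitting. Concentrations span eight half-log points topping at 100 uM.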

[18] = read-out: Pyruvate Dehydrogenase Kinase 4 (PDK4), PDK4 (gene 5166); assay: LTEA_HepaRG_PDK4: Life Technologies and Expression Analysis (LTEA) Assay for Pyruvate Dehydrogenase Kinase 4 (PDK4) using HepaRG (AID 2283525)
Outline: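 Eight-point, half-log concentration series (max 100 uM, 0.5% DMSO) applied to differentiated HepaRG cells for 48 h in duplicate. Endpoint: PDK4 mRNA induction or repression by qRT-PCR against DMSO baseline.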

Measured: AC50

Chain of Nuclear factor NF-kappa-B p105 subunit (Homo sapiens) (P19838 whole entry, looked up): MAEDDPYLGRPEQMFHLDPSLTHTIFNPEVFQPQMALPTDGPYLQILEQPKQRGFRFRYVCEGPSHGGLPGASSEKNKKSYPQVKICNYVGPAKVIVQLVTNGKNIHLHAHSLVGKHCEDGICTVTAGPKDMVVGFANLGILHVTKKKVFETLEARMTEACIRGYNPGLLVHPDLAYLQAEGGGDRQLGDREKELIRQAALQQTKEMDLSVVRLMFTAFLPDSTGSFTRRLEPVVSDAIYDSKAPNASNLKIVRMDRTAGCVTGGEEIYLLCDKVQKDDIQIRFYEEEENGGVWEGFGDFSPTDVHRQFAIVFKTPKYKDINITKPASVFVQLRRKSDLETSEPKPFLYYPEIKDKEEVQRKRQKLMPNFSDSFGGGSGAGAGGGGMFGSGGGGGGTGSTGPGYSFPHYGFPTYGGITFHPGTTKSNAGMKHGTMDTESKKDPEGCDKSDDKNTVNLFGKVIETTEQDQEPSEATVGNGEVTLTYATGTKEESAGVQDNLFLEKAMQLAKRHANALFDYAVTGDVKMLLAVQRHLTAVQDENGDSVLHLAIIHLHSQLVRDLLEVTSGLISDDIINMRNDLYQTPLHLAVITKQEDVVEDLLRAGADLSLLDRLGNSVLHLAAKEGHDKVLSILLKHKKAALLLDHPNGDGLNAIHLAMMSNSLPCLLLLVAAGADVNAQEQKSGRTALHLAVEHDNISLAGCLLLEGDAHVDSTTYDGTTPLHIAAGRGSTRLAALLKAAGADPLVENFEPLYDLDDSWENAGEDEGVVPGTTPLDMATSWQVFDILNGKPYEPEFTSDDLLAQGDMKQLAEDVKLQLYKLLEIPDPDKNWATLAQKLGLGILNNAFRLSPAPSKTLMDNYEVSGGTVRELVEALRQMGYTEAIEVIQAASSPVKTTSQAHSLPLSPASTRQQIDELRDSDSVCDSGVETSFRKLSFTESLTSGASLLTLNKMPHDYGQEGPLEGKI

CS/C(C)=N/OC(=O)N(C)SN(C)C(=O)O/N=C(\C)SC
inactive: all assays above

N#Cc1cc(Br)c(O)c(Br)c1
active: [1] 17.4 µM | [2] 69.9 µM | [3] 19.3 µM | [4] 34.5 µM | [5] 19.4 µM | [7] 25.6 µM | [8] 24.2 µM | [10] 14.2 µM | [12] 2.69 µM | [13] 10.5 µM | [14] 5.8 µM | [15] 10.7 µM | [16] 26.1 µM | [17] 16.2 µM | [18] 9.64 µM
inactive: [6] | [9] | [11] | MYC, MYC (gene 4609)

CCOP(=S)(OCC)SCn1c(=O)oc2cc(Cl)ccc21
not listed: [1] | [7] | [9] | [14]
inactive: all other assays above

COc1cnc(OC)n2nc(NS(=O)(=O)c3c(OCC(F)F)cccc3C(F)(F)F)nc12
active: [1] 10.3 µM
not listed: [14]
inactive: all other assays above

C=CC1(C)OC(=O)N(c2cc(Cl)cc(Cl)c2)C1=O (centres undefined)
active: [13] 34.1 µM | [18] 50 µM
not listed: [9]
inactive: all other assays above
